In PubChem BioAssay (Tox21) one finds outcome data, which are given here for 40 compounds.

Results filed as inconclusive are left out. The source made the active and inactive calls. Calls come from the whole dose curve; as a rule, active = well fitted curve in the direction sought with a large enough effect in the signal ratio in the repeat runs (not every such curve was filed as active); inconclusive = weak or mixed curves, or a change in a side signal; inactive = no such curve, though single readings can be large or run the other way; the % refers to the signal ratio.

This test can be described thus: qHTS assay to identify small molecule agonists of the NFkB signaling pathway (AID 1159509). To be noted: NFkB-bla ME-180 cells, beta-lactamase FRET ratio, 5 h; series mostly up to 61 µM. The text has this: National Center for Advancing Translational Sciences [NCATS]
NIH Chemical Genomics Center [NCGC]
U.S. Environmental Protection Agency [EPA]
National Institutes of Environmental Health Sciences [NIEHS]
National Toxicology Program [NTP]
U.S. Food and Drug Administration [FDA]
Transcription factors and their stimulated target gene expression play pivotal roles across many cellular processes including responses to environmental stimuli. Proper regulation of associated pathways is critical to maintain cell health and function. Constitutive activation of transcription factor pathways has been implicated in tumors as it may block cellular functions such as apoptosis and lead to invasion and metastasis. One important transcription factor that stimulates gene expression in response to cytokines, UV radiation, and other stimuli is nuclear factor-kappa B (NFkB). To measure activation of the NFkB pathway, the CellSensor NFkB-bla ME-180 cell line (Life Technologies, Carlsbad, CA) that stably expresses beta-lactamase reporter gene under the regulation of a NF-kB response element was used. This assay allows measurement of the NFkB pathway activity induced by compounds in a ME-180 cell line. This system quantitates NF-kB activity using a FRET-based assay system where beta-lactamase expression disrupts FRET, allowing for fluorescent measurement of activity. This cell line has been used to screen the Tox21 10K compound library and to identify compounds that induce the NFkB pathway activity.
Tox21 Assay Protocol Summary:
NFkB-bla ME-180 cells were dispensed at 2,000 cells/6 uL of assay medium per well into black wall/clear-bottom 1536-well plates using a Multidrop Combi (ThermoFisher Scientific, Waltham, MA) dispenser. After the assay plates were incubated at 37 C and 5% CO2 for an overnight, 23 nL of compounds dissolved in DMSO, positive controls or DMSO only was transferred to the assay plate by a Pintool station (Kalypsys, San Diego, CA). The assay plates were incubated at 37 C and 5% CO2 for 5 hr. One uL of LiveBLAzer B/G FRET substrate (Life Technologies) was added using a Flying Reagent Dispenser (Aurora Discovery, San Diego, CA) and the plates were incubated at room temperature for 1.5 hr. Fluorescence intensity (405 nm excitation, 460 nm and 530 nm emissions) was measured using an Envision plate reader (PerkinElmer, Shelton, CT).
(In qHTS, concentration-response curves come from the screen itself.)
`CCCCCCOC(=O)CC`: the outcome was inactive. As for `C=CC(OCC)OCC`, the entry is “inactive”; as for `CC(=O)CCCCn1c(=O)c2c(ncn2C)n(C)c1=O`, “inactive”; as for `CC(CO)c1ccccc1` (stereo not given), “inactive”. As for `CC(C)OC(=O)CCCCC(=O)OC(C)C`, the outcome was inactive. The result for `C=C(C)C(=O)OCc1ccccc1` reads “inactive”; that for `CCOCCOC(=O)/C=C/c1ccc(OC)cc1`, “inactive”.

Take `O=C(OCc1ccccc1)C(=O)OCc1ccccc1`: the outcome was inactive. The result for `CC(C)(C)OC(=O)c1ccc(O)cc1` reads “inactive”; that for `Cc1cc(C(C)(C)C)c(O)c(C)c1CC1=NCCN1`, “inactive”; that for `CC1COc2ccccc2N1` (stereo not given), “inactive”. Take `Nc1nnc(-c2cccc(Cl)c2Cl)c(N)n1`: the outcome was inactive. The result for `CCCC(=O)C(C)=O` reads “inactive”; that for `CCOc1cc(NC(C)=O)ccc1C(=O)OC`, “inactive”. As for `O=C(NCC(O)CO)c1c(I)c(C(=O)NCC(O)CO)c(I)c(N(CCO)C(=O)CO)c1I` (stereo not given), the entry is “inactive”; as for `O=C(c1ccc(O)cc1)c1ccc(O)c(O)c1O`, “inactive”; as for `CCCCCCCCSCC`, “inactive”. As for `CCCCCCCCOS(=O)(=O)O`, the entry is “inactive”.

As to `COCCc1ccc(OCC2CO2)cc1` (stereo not given), the result was inactive. As for `O=C(OCC1(COC(=O)c2cccnc2)CCCC(COC(=O)c2cccnc2)(COC(=O)c2cccnc2)C1O)c1cccnc1`, the entry is “inactive”; as for `O=C1c2ccccc2C(=O)c2cc(S(=O)(=O)O)ccc21`, “inactive”; as for `NCCS`, “inactive”. The result for `CC(C)C(=O)OCCc1ccccc1` reads “inactive”; that for `Cc1cccc(C)c1NC(=O)c1ccccc1C(=O)O`, “inactive”; that for `CC1(C)S[C@@H]2[C@H](N=CN3CCCCCC3)C(=O)N2[C@H]1C(=O)O`, “inactive”. With `CCCCN`, the outcome was inactive.

In the case of `OCCC(F)(F)C(F)(F)C(F)(F)C(F)(F)C(F)(F)C(F)(F)C(F)(F)C(F)(F)F`, the outcome was inactive. With `O=C(CCNNC(=O)c1ccncc1)NCc1ccccc1`, the result was inactive. The result for `C[C@@H](Oc1ccc(CNC(=O)c2cccnc2Oc2ccc3c(c2)OCO3)c(F)c1)C(=O)O` reads “inactive”.

Consider `CCCCCCCC/C=C\CCCCCCCC(=O)OCCCC`, for which the result was inactive. Consider `CN(C)c1ccc(C=O)cc1`, for which the outcome was inactive. On to `C#CC(C)N(C)C(=O)Nc1ccc(Cl)cc1` (stereo not given), for which the result was inactive. As for `O=C(NCCN1CCOCC1)c1ccc(Cl)cc1`, the entry is “inactive”; as for `CC(C)=O`, “inactive”; as for `FC(F)(F)c1ccccc1-n1ccnc1`, “inactive”.

On to `O=C(CS(=O)Cc1ccco1)NC/C=C\COc1cc(CN2CCCCC2)ccn1` (stereo not given), for which the outcome was inactive. For the compound `Oc1ccccc1-c1nnco1`, the outcome was inactive.

Take `C[C@H](N)[C@H](O)c1cccc(O)c1`: the outcome was inactive. On to `CC(=O)c1sc(C)nc1C`, for which the outcome was inactive.

With `COC(=O)[C@@H]1[C@H]2C[C@H]3c4[nH]c5ccccc5c4CCN3C[C@@H]2CC[C@@H]1O`, the result was inactive.
